Screening data as filed in PubChem BioAssay.
Pf growth 48h: inhibits P. falciparum growth in the first generation, 48 h; Potency, µM (highest dose often 28.7 µM), for the others: top-dose activity change, negative = inhibition, hits mostly inhibitors; hit rate 5.9% among 310,000; P. falciparum luciferase growth in erythrocytes, 48 h; further: potency means the concentration at half of the fitted maximal effect; on the % scale 0 is the no-effect control and ±100 the full control effect
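Luciferase-expressing P. falciparum in infected erythrocytes (2% hematocrit, 0.1% parasitemia final) in RPMI 1640/0.5% Albumax were exposed to compound for 48 hours at 37 C, 5% CO2; growth read as luminescence.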
CHX counter: counter-screen for Shiga toxin inhibitors: cycloheximide protein synthesis inhibition; cell reporter, cycloheximide protein synthesis inhibition counterscreen; max response, %; hit rate 12% among 300,000; AID 2314; in the data active means max response mostly above about 13%, no sharp cut-off; inactive means mostly below about 14%; further: read at 38.3 µM for the half of the compounds with a filed dose; 0% is about no effect
Pf growth 96h: inhibits malaria parasite growth, 96 h; AID 504834; P. falciparum luciferase reporter growth, 96 h; Potency, µM (top dose mostly 28.7 µM), without a hit: at the highest dose activity change, negative = inhibition, usual class: inhibitors; hit rate 6.9% among 320,000; further: potency means the concentration at half of the fitted maximal effect; on the % scale 0 is the no-effect control and ±100 the full control effect
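Luminescence readout: decreased luciferase signal marks inhibited growth of reporter-expressing P. falciparum in infected red cells (2% hematocrit, 0.05% parasitemia final), exposed to compound two generations (96 h, 37 C, 5% CO2).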
Shiga inhibitor: inhibitors of Shiga toxin in Vero cells. AID 2315. hit rate 9.2% among 290,000. inhibition, % at 38.7 µM. Vero cells, Shiga toxin protein synthesis inhibition reporter; in the data active means inhibition mostly above about 28%, no sharp cut-off; inactive means mostly below about 43%; further: 0% is about no effect
HCMV inh: human cytomegalovirus inhibition. HFF cells, HCMV-luciferase reporter, 72 h; active compounds read low. activity change, negative = inhibition, % at 57.5 µM. hit rate 4.5% among 410,000; in the data active means activity change below about -60%; inconclusive means no clear call, values can overlap the other calls; inactive means above about -39%; further: on the % scale 0 is the no-effect control and ±100 the full control effect
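Human foreskin fibroblasts infected with luciferase-reporter HCMV at MOI 1 PFU/cell, compounds at two doses. Luciferase measured 72 h post infection; normalized to buffer-only basal and Salinomycin (10uM) controls.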
HCV inhibitor: blocks hepatitis C virus; Huh7.5.1 HCVcc-Cre infection, luciferase reporter, 44 h; Potency, µM (series often up to 41.8 µM), for the others: at the top dose activity change, negative = inhibition, usual class: inhibitors; AID 651820; hit rate 3.4% among 340,000; further: potency means the concentration at half of the fitted maximal effect; on the % scale 0 is the no-effect control and ±100 the full control effect
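Whole-lifecycle infectious HCVcc-Cre system; cells 1,000/well, compound then virus (~0.5 moi) added 4 h after plating, 44 h culture. Luciferase read 15 sec following 15 min substrate incubation, room temp.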
Numbers without * were called inactive; i = inactive; ? = inconclusive; / = no result shown. Most compounds without a hit are left out; they make up all but 21% or so of the library. Unless noted, the call rests on the fitted dose curve; in most records, active means well fitted inhibition curve with a large enough effect; inconclusive means small, poorly fitted or top-dose-only effect, or another doubt; inactive means no such curve, though single readings can be large or run the other way.

SMILES | Pf growth 48h | CHX counter | Pf growth 96h | Shiga inhibitor | HCMV inh | HCV inhibitor
CNC(=O)c1ccc(C)c(NC(=O)C2=C(C)OCCS2)c1 | 14% | -3 | -11% | -15 | -3 | 6%
COc1ccc(NC(=O)c2ccc(CN3CCc4ccccc4C3)cc2)cc1OC | -53% | 9 | ? | -3 | -64* | 13µM*
Cc1ccc(S(=O)(=O)Cc2ccc(C(=O)N3CCN(c4ccccn4)CC3)o2)cc1 | / | -6 | ? | -7 | -4 | -18%
Cc1c(C(=O)NCCCN2CCCC2=O)oc2ccccc12 | 50% | 27* | ? | 72* | 18 | 14%
CCCCc1c(C)nc2cc(-c3ccco3)[nH]n2c1=O | ? | 34* | ? | 79* | 21 | -24%
Cc1ccc2nc(C)cc(Nc3ccc([N+](=O)[O-])cc3)c2c1 | 0.74µM* | -6 | ? | -10 | ? | 3.5µM*
CCN(CC)CC(=O)c1ccc(-c2ccccc2)cc1 | ? | 18 | -2% | 20 | -21 | -5%
Cc1ncc(C23CC4CC(CC(C4)C2)C3)[nH]1 | -16% | -3 | 39% | -21 | -5 | -5%
O=C(C1CCN(S(=O)(=O)c2cccs2)CC1)N1CCN(c2ccccc2F)CC1 | / | / | / | / | 15 | /
COc1cc(NS(=O)(=O)c2ccc(-c3cc(C)no3)cc2)cc(OC)c1 | / | / | / | / | -85* | /
CC(C)(C)C(=O)Nc1ccc(C(=O)Nc2cccnc2)cc1 | / | 43* | 154% | 52 | 106 | -1%
COc1ccc2nc(Nc3ccccc3)sc2c1 | i | 30* | 498% | 60* | 60 | ?
COc1ccc(S(=O)(=O)O/N=C2\CCSc3ccc(C)cc32)cc1 | 2.9µM* | 1 | ? | -4 | 19 | -10%
N/C(=N\OC(=O)CCC1CCCC1)c1cccnc1 | 38% | 15* | ? | 19 | -12 | 39%
CN(C)c1cccc(C(=O)Nc2nc3ccccc3[nH]2)c1 | -62% | 15* | -62% | 44 | 26 | -21%
COc1ccc(O)c(C2=Nc3ccccc3N=C(c3ccccc3)C2)c1 | 66% | 42 | 91% | 87 | -21 | 3%
CCNC(=O)C1(C)CCCN(C(=O)COc2ccc(Cl)cc2Cl)C1 (stereo not drawn) | / | / | / | / | 5 | /
COc1ccc(-c2coc3c(C(=O)Nc4cc(OC)c(OC)c(OC)c4)cccc23)c(C)c1 | / | / | / | / | -65* | /
COc1ccc(OCC(=O)Nc2cccc(-c3nc4ccccc4o3)c2)cc1 | 1% | 45* | ? | 123* | 20 | 10µM*
Cc1nc(SCC(=O)N2CC(=O)Nc3ccccc32)nc(C)c1C | 5% | -2 | -28% | -2 | -1 | 9%
Cn1cccc1C(=O)OCC(=O)NC(=O)c1ccc(Cl)cc1 | / | / | / | / | -6 | -4%
CCC(=O)Nc1ccc(C(=O)CSc2nnc(-c3ccc(NS(=O)(=O)CC)cc3)o2)cc1OC | 10% | -3 | 9% | -11 | -8 | -15%
COc1cc(C2/C(=C(\O)c3ccc4c(c3)CC(C)O4)C(=O)C(=O)N2CCCn2ccnc2)cc(OC)c1OC (stereo not drawn) | -1% | -7 | ? | -2 | 29 | 7%
O=C(Cn1ccn(-c2cccc(Cl)c2)c(=O)c1=O)NCCc1ccccc1 | / | / | / | / | -20 | /
CCOC(=O)/C(=C\c1ccc([N+](=O)[O-])o1)NC(=O)c1ccccc1 | / | 8 | ? | -5 | / | ?
CCOC(=O)[C@]12Cc3c(cc(OC)c(OC)c3OC)[C@H]1N(CCC(=O)OC)C(=O)c1cc(OC)ccc12 | / | / | / | / | -105* | /
